Assays:
Assay in all cases: PBM binding z-score (relative to random genomic background probes); higher = stronger binding; sequences stand for … in GC…GCGATTGACAGCGTAGAATGAAGG
[1] = system: FXR:RXRa (NR concentration 270 nM, RXRa partner concentration 90 nM)
In short: (§1)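 For binding z-scores, the reference was random background probes on custom Agilent 4×180K protein-binding microarrays. These arrays were incubated 1 h with ligand-free nuclear receptor dimers in PBS pH 7.4, 2% milk, 0.02% Triton X-100, 1 mM DTT, 0.2 mg/mL BSA and 0.4 mg/ml salmon testes DNA. Fluorescence was scanned after antibody detection of each partner (one per run) and regression-normalized.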

[2] = system: LXRa:RXRa (NR concentration 270 nM, RXRa partner concentration 90 nM)
In short: as §1

[3] = system: LXRa homodimer (NR concentration 270 nM)
In short: as §1

[4] = system: LXRb:RXRa (NR concentration 270 nM, RXRa partner concentration 90 nM)
In short: as §1

[5] = system: LXRb homodimer (NR concentration 270 nM)
In short: as §1

[6] = system: PPARa:RXRa (NR concentration 270 nM, RXRa partner concentration 90 nM)
In short: as §1

[7] = system: PPARg:RXRa (NR concentration 180 nM, RXRa partner concentration 90 nM)
In short: as §1

[8] = system: PPARg:RXRa 270nM:90nM, anti-RXR (NR concentration 270 nM, RXRa partner concentration 90 nM)
In short: as §1

[9] = system: PPARg:RXRa 30nM:10nM, anti-RXR (NR concentration 30 nM, RXRa partner concentration 10 nM)
In short: as §1

[10] = system: PPARg:RXRa 90nM:30nM, anti-RXR (NR concentration 90 nM, RXRa partner concentration 30 nM)
In short: as §1

Sequence	PBM binding z-score [1]	PBM binding z-score [2]	PBM binding z-score [3]	PBM binding z-score [4]	PBM binding z-score [5]	PBM binding z-score [6]	PBM binding z-score [7]	PBM binding z-score [8]	PBM binding z-score [9]	PBM binding z-score [10]
CCTATTTGGTCAAGGTCACACACGCTATAGGTAC	4.34	4.04	2.64	4.09	1.47	4.33	3.07	3.58	1.55	2.5
CCTAGCAGTCCAATCTGGGTCACTCAAGGCTTGA	0.349	0.868	-0.0916	0.921	-0.342	2.91	1.73	2.01	-0.0165	1.64
GGAACGAGGGCAAGTGGATAGCAGAGTTTGATGG	0.68	0.618	-0.0905	0.0624	-0.475	1.36	1.21	1.21	-0.127	0.598
TTACCAAGGTGAAGGTCGTTGTTCCCTCTGTAGA	1.41	1.32	0.195	1.41	-0.491	2.58	2.54	4.08	2.07	3.78
CAAACTAGGTCACAGAGGTCAATGTCCGTGCGTA	6.85	6.22	6.83	6.14	1.81	6.32	10	8.44	6.44	8.59
TTACCAAGGTGAGTTGAGGTCGTTGATCCAACTC	1.28	2.03	-0.25	1.39	-0.831	2.06	0.352	0.682	0.292	0.637
ACTACCAGGCCAAGGGTCACTCAAGATTAGTCCG	2.84	3.11	0.63	3.41	0.443	5.06	8.68	7.51	6.65	7.73
CAAACTAGGTCAAAGGTCAAAGTCGAGCCAACCA	8.73	7.31	6.02	7.38	3.55	7.8	14	11.4	12.3	13.1
CCTAGCAGGCCAAGGTCACTCAAGCATTTCGCTT	3.06	2.72	0.474	2.51	-0.42	3.34	1.14	2.44	-0.0507	1.65
CAGCCAAGGTCAGGGCCAGTATAGGAGGAACGTT	5.13	3.08	-0.277	2.25	-0.506	4.22	2.73	2.77	0.584	1.61
TCTTGTAGATCAAGGAGGTTAAGAAAGCCTGAGT	0.502	0.513	-0.308	0.459	-0.443	1.27	-0.429	1.44	2.7	1.77
ACTATTCGTTGACTTAGGGCAACCGATACGACGC	0.425	0.382	0.669	0.263	1.46	0.125	0.87	-0.0902	0.272	0.212

From the supplement of paper PMC6555819
